Inconclusive results are not listed. Activity calls are given as the source filed them. Unless noted, the call rests on the fitted dose curve; in most records, active means well fitted curve in the direction sought with a large enough effect in the repeat runs; inconclusive means weak or mixed curves; inactive means no such curve, though single readings can be large; an effect the other way counts as inactive or inconclusive.
Legend:
[1] = qHTS assay to identify small molecule antagonists of the estrogen related receptor (ERR) signaling pathway from Tox21 library - cell viability counter screen (AID 1224834); further: nearly all actives have a fitted effect of over 30% in size; further: potency means the concentration at half of the fitted maximal effect
Method in brief: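 ERR reporter cells were plated 6 h before compound addition, then exposed to test compounds in DMSO for 17.5 h at 37 C. Viability was read as CellTiter-Fluor fluorescence after a 30-minute incubation at 37 C.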

[2] = molecular target: Luciferin 4-monooxygenase (Photinus pyralis) (UniProt P08659); assay: qHTS assay to identify small molecule inhibitors of firefly luciferase (AID 1224835); further: nearly all actives have a fitted effect of over 25% in size; further: potency means the concentration at half of the fitted maximal effect
Method in brief: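 Inhibition of purified Photinus luciferase is measured by luminescence. Substrate levels (D-luciferin, ATP) sit at their KM values. Each compound is tested in a concentration series.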

[3] = qHTS assay to identify small molecule agonists of the constitutive androstane receptor (CAR) signaling pathway - cell viability counter screen (AID 1224836); further: nearly all actives have a fitted effect of over 45% in size
Method in brief: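 Counter screen multiplexed with the CAR reporter readout: HepG2 cells co-transfected with hCAR and the CYP2B6-2.2kb construct receive a 15-concentration compound series and 0.75 uM PK11195 (final), then CellTiter-Fluor fluorescence is read after 23 h.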

[4] = qHTS assay to identify small molecule antagonists of the constitutive androstane receptor (CAR) signaling pathway - cell viability counter screen (AID 1224837); further: nearly all actives have a fitted effect of over 45% in size
Method in brief: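 HepG2 cells stably expressing hCAR and a CYP2B6-2.2kb reporter were plated and pre-incubated 4 hr at 37 C/5% CO2, then given compounds at 15 concentrations plus 50 nM CITCO (final). After 23 hr, viability was read by CellTiter-Fluor fluorescence.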

[5] = qHTS assay to identify small molecule antagonists of the estrogen related receptor signaling pathway with the pleiotropic PPARgamma coactivator (PGC) from Tox21 10K library - cell viability counter screen (AID 1224840; active means well fitted cell-killing curve with a large enough effect in the repeat runs, not every such curve was filed as active; further: nearly all actives have a fitted effect of over 40% in size)
Method in brief: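 PGC/ERR cells were seeded at 2,000 cells/well and left 6 hours at 37 C/5% CO2 before pin-tool addition of compounds in DMSO. After 17.5 hours at 37 C, CellTiter-Fluor was added and fluorescence read 30 minutes later.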

[6] = molecular target: Thyrotropin receptor (Homo sapiens) (UniProt P16473); assay: qHTS assay to identify small molecule agonists of the thyroid stimulating hormone receptor (TSHR) signaling pathway (AID 1224843; calls by dose curve; further: nearly all actives have a fitted effect of over 45% in size)
Method in brief: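 HEK293 cells stably bearing the thyrotropin receptor were plated at 800 cells/well and challenged with compound (30 min, RT). Accumulated cAMP was quantified via cAMP-d2 competing for cryptate-tagged antibody.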

[7] = qHTS assay to identify small molecule agonists of the hypoxia (HIF-1) signaling pathway - cell viability counter screen (AID 1224844; calls by dose curve; further: nearly all actives have a fitted effect of over 50% in size)
Method in brief: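 HRE-bla ME-180 cells in medium with 0.5% dialyzed FBS were preincubated 5 hrs at 37C, exposed to compounds for 17 hrs, then viability was read as CellTiter-Glo luminescence after 30 min at room temperature, in the reporter wells.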

[8] = qHTS assay to identify small molecule agonists of the hypoxia (HIF-1) signaling pathway (AID 1224846; active means well fitted activation curve with a large enough effect in the signal ratio in the repeat runs, not every such curve was filed as active; the % refers to the signal ratio)
Method in brief: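 HRE-bla ME-180 cells (beta-lactamase reporter under hypoxia response element) were plated at 2,000 cells/well in medium with 0.5% dialyzed FBS, rested 5 hrs, then given compounds in DMSO for 17 hrs at 37C, 5% CO2. Reporter induction was read with CCF4-AM FRET substrate.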

[9] = qHTS assay to identify small molecule agonists of H2AX - cell viability counter screen (AID 1224847; calls by dose curve; further: top concentration of the series differs between compounds; nearly all actives have a fitted effect of over 30% in size)
Method in brief: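 We seed wild-type CHO-K1 cells overnight, treat them for 3 hr at 37C with compounds in 15-concentration series, and quantify remaining viability by CellTiter-Glo luminescence.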

[10] = qHTS RealTime-Glo MT Cell Viability Assay in HepG2 cells - 24 hour (AID 1224867); further: nearly all actives have a fitted effect of over 50% in size
Method in brief: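 Tox21 10K library screened in qHTS format on HepG2 cells carrying RealTime-Glo reagents. Compounds were added after a 5 h preincubation, and the luminescent signal from continuous culture was measured repeatedly during 40 h treatment.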

[11] = qHTS RealTime-Glo MT Cell Viability Assay in HEK293 cells - 32 hour (AID 1224868); further: nearly all actives have a fitted effect of over 50% in size; further: potency means the concentration at half of the fitted maximal effect
Method in brief: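 Luminescence generated by NanoLuc from substrate produced by living HEK293 cells served as the viability signal. Each value reflects the reading at its stated time point during continuous 40 h compound exposure at 37 C.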

[12] = A CellTox Green Cytotoxicity Assay to monitor cytotoxicity in HEK293 cells - 0 hour (AID 1224869); further: nearly all actives have a fitted effect of over 50% in size
Method in brief: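 HEK293 cells premixed with CellTox Green dye were seeded at 600 cells/well and left 5 h at 37 C/5% CO2 before pin transfer of 23 nL compound in DMSO. Fluorescence from dye bound to dead-cell DNA was read during 40 h treatment.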

[13] = qHTS RealTime-Glo MT Cell Viability Assay in HepG2 cells - 40 hour (AID 1224870); further: nearly all actives have a fitted effect of over 50% in size
Method in brief: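 Real-time viability: cells seeded at 600 per well together with NanoLuc and cell-permeant prosubstrate, compounds added after 5 h incubation. Luminescence tracked at 0, 8, 16, 24, 32 and 40 h of exposure.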

[14] = qHTS assay to identify small molecule agonists of H2AX (AID 1224845; active means well fitted activation curve with a large enough effect in the signal ratio in the repeat runs, not every such curve was filed as active; the % refers to the signal ratio)
Method in brief: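 Phospho-H2AX Ser139 measured by HTRF (ex 320 nm; em 665 and 620 nm) after 24 hr antibody incubation. Compounds, 15 concentrations, 0.76% DMSO, were applied to CHO-K1 cells for 3hr at 37C before lysis.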

[15] = molecular target: Nuclear receptor subfamily 1 group I member 3 (Homo sapiens) (UniProt Q14994); assay: qHTS assay to identify small molecule antagonists of the constitutive androstane receptor (CAR) signaling pathway (AID 1224838); further: nearly all actives have a fitted effect of over 40% in size
Method in brief: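 HepG2 cells stably co-transfected with hCAR and a CYP2B6-2.2kb luciferase reporter were seeded 4 h before compound addition at 15 concentrations. Cells were stimulated with 50 nM CITCO (final) for 24 h at 37 C; luciferase luminescence was then read.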

[16] = molecular target: Nuclear receptor subfamily 1 group I member 3 (Homo sapiens) (UniProt Q14994); assay: qHTS assay to identify small molecule agonists of the constitutive androstane receptor (CAR) signaling pathway (AID 1224839); further: nearly all actives have a fitted effect of over 15% in size; further: potency means the concentration at half of the fitted maximal effect
Method in brief: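 A 15-concentration quantitative screen uses HepG2 cells co-transfected stably with human CAR and CYP2B6-2.2kb reporter. Treatment lasts 24 h with 0.75 uM PK11195 final present; ONE-Glo luminescence is the signal.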

[17] = qHTS assay to identify small molecule antagonists of the estrogen related receptor signaling pathway with the pleiotropic PPARgamma coactivator (PGC) from Tox21 10K library (AID 1224841; call rule not given here)
Method in brief: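 PGC/ERR reporter cells were seeded at 2,000 cells/well and held 6 hours at 37 C/5% CO2 before pin-tool addition of compounds in DMSO. After 18 hours at 37 C, One-Glo was added and luminescence read after 30 minutes at room temperature.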

[18] = qHTS assay to identify small molecule agonists of the estrogen related receptor signaling pathway with the pleiotropic PPARgamma coactivator (PGC) from Tox21 10K library (AID 1224842); further: nearly all actives have a fitted effect of over 15% in size
Method in brief: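 Luminescence from One-Glo (30 min, room temperature) measured after PGC/ERR cells had 18 h at 37 C with pinned compound (23 nL in DMSO). Cells had been seeded at 2,000 per well and pre-incubated 6 h.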

[19] = qHTS assay to identify small molecule antagonists of the estrogen related receptor (ERR) signaling pathway from Tox21 library (AID 1224848); further: nearly all actives have a fitted effect of over 50% in size
Method in brief: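 Reading was by luminescence 30 min after ONE-Glo addition. Before that, ERR cells at 2,000 per well had rested 6 h at 37 C/5% CO2 and then received pin-tooled compounds in DMSO for 18 h at 37 C.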

[20] = qHTS assay to identify small molecule agonists of the estrogen related receptor (ERR) signaling pathway from Tox21 library (AID 1224849; calls by dose curve; further: nearly all actives have a fitted effect of over 15% in size); details: ERR reporter cell line, ONE-Glo luciferase, 18 h; at 92.4 µM (top of the series) unless noted
Method in brief: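 ERR reporter cell line (NTP) seeded, rested 6 h at 37 C/5% CO2, then pinned with Tox21 compounds in DMSO. After 18 h at 37 C, ONE-Glo luciferase luminescence was read following 30 min at room temperature.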
On the % scale 0 is the no-effect control and ±100 the full control effect.

Nuclear receptor subfamily 1 group I member 3 (Homo sapiens), sequence (Q14994 whole entry, looked up): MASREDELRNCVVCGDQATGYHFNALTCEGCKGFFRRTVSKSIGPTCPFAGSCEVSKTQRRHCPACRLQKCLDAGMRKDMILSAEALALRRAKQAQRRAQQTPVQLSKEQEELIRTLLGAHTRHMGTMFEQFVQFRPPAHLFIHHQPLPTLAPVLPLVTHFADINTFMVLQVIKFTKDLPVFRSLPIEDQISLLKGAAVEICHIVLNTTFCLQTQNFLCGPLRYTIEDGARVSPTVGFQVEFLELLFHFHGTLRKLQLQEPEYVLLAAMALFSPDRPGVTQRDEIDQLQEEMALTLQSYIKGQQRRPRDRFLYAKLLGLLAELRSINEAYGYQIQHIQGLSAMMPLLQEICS
Thyrotropin receptor (Homo sapiens), sequence (P16473 whole entry, looked up): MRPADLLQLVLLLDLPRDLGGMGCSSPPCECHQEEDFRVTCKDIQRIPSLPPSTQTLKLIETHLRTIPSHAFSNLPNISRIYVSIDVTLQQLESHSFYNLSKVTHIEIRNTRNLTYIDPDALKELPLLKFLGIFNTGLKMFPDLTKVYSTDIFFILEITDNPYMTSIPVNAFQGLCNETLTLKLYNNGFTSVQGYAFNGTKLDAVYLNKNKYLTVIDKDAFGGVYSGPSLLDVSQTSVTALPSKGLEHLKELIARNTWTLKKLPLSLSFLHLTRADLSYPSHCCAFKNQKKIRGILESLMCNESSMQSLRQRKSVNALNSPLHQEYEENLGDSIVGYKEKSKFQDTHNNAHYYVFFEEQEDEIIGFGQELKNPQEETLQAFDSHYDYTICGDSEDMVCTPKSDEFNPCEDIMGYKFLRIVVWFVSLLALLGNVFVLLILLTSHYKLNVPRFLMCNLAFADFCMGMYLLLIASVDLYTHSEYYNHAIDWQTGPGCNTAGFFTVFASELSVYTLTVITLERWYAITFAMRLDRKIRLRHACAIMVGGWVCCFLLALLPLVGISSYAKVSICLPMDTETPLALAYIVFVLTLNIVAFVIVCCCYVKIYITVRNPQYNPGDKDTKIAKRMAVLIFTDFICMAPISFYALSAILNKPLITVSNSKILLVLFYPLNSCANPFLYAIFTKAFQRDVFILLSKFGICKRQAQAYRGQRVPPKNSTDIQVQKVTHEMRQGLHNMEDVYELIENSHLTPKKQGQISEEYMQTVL
Luciferin 4-monooxygenase (Photinus pyralis), sequence (P08659 whole entry, looked up): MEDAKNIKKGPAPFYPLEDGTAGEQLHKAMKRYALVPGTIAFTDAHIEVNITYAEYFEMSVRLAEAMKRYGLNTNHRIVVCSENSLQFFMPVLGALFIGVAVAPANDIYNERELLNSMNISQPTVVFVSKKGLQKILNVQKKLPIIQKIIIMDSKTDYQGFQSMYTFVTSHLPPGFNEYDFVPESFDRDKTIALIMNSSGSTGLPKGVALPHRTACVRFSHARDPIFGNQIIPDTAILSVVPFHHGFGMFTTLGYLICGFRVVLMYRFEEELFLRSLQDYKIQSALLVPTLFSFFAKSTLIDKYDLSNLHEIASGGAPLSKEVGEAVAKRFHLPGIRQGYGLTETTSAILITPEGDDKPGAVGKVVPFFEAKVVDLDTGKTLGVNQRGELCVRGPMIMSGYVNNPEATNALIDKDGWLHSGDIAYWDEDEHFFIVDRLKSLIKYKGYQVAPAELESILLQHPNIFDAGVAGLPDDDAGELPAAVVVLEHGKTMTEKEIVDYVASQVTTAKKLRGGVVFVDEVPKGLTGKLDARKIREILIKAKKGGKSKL

CCCCCCCCCCCCCCCBr
inactive: Potency [1] | Potency [2] | Potency [3] | Potency [4] | Potency [5] | Potency [6] | Potency [7] | outcome [8] | Potency [9] | Potency [10] | Potency [11] | Potency [12] | Potency [13]

CC(C)=CCCC(C)CC=O (stereo unspecified)
inactive: Potency [1] | Potency [2] | Potency [3] | Potency [4] | Potency [5] | Potency [6] | Potency [7] | Potency [14] | Potency [10] | Potency [11] | Potency [12] | Potency [13]

CC(C(=O)O)c1ccc(C(=O)c2ccccc2)s1 (stereo unspecified)
active: Potency [2] 15.5 µM | Potency [16] 16.8 µM
inactive: Potency [1] | Potency [4] | Potency [15] | Potency [5] | Potency [7] | Potency [9] | Potency [10] | Potency [11] | Potency [12] | Potency [13]

Nc1nc(N)c(-c2ccccc2)s1
inactive: Potency [1] | Potency [2] | Potency [3] | Potency [4] | Potency [17] | Potency [18] | Potency [7] | outcome [8] | Potency [9] | Potency [19] | activity change, positive = activation [20] 3.26% [at 42.5 µM] | Potency [10] | Potency [11] | Potency [12] | Potency [13]

OC(CCN1CCCCC1)(c1ccccc1)C1CCCCC1 (stereo unspecified)
inactive: Potency [1] | Potency [2] | Potency [3] | Potency [16] | Potency [5] | Potency [17] | Potency [18] | Potency [7] | Potency [14] | Potency [19] | activity change, positive = activation [20] 2.3% [at 42.5 µM] | Potency [10] | Potency [12] | Potency [13]

O=C(Nc1ccccc1)OCC(CN1CCCCC1)OC(=O)Nc1ccccc1 (stereo unspecified)
active: Potency [11] 21.3 µM
inactive: Potency [1] | Potency [2] | Potency [4] | Potency [15] | Potency [16] | Potency [5] | Potency [6] | Potency [7] | Potency [14] | Potency [9] | Potency [10] | Potency [12] | Potency [13]

CCOC(=O)[C@H](CCc1ccccc1)N[C@H]1CCc2ccccc2N(CC(=O)O)C1=O
active: Potency [1] 26.6 µM
inactive: Potency [2] | Potency [4] | Potency [15] | Potency [16] | Potency [6] | Potency [7] | Potency [12]

CC(C)NCC(O)COc1ccc(CC(N)=O)cc1 (stereo unspecified)
inactive: Potency [1] | Potency [2] | Potency [3] | Potency [4] | Potency [5] | Potency [6] | Potency [9] | Potency [10] | Potency [11] | Potency [12] | Potency [13]

CC1CCc2cc(F)cc3c(=O)c(C(=O)O)cn1c23 (stereo unspecified)
inactive: Potency [1] | Potency [2] | Potency [4] | Potency [5] | Potency [6] | Potency [14] | Potency [10] | Potency [11] | Potency [12] | Potency [13]

CC(C)CCCCCCOC(=O)c1ccc(C(=O)OCCCCCCC(C)C)c(C(=O)OCCCCCCC(C)C)c1
inactive: Potency [1] | Potency [2] | Potency [4] | Potency [16] | Potency [5] | Potency [6] | Potency [7] | outcome [8] | Potency [9] | Potency [10] | Potency [12] | Potency [13]

— PubChem BioAssay (Tox21)
